From ChEMBL document CHEMBL3988442, “University of Dundee, Small-Polar-MMV Screening Library” (2021)
In all, about 66,000 compounds went through this assay and about 960 (1.5%) showed an effect of 50% or more. This is one part of a sample in which strong results are shown more often than they occur.

System: Trypanosoma brucei
Assay: Trypanosoma brucei 72 hour study
Type: functional, organism-based
Parameters: scale not given: in the data most compounds retested in dose-response had high values

## CC(=O)c1ccc(NC(=O)c2ccc3c(c2)C2(CCCCC2)CN3)cc1.O=C(O)C(F)(F)F
30.3 µM, […]
  Percent Effect: -13.93%

## Cc1occc1C(=O)N1C[C@@H](OCc2cccnc2)[C@H]2OCCC[C@@H]21.O=C(O)C(F)(F)F
30 µM, 30.03 µM
  Percent Effect: -8.947%

## N#Cc1c2n(c3c(=O)[nH]cnc13)CCCC2
30 µM, 30.03 µM
  Percent Effect: -59.85%

## O=C(O)C(F)(F)F.O=C1COC2(CCN(Cc3cccs3)CC2)CN1c1ccsc1
30 µM, 30.03 µM
  Percent Effect: 3.746%

## O=C(N1CCCC1)N1C[C@H]2CCC[C@@]2(COCc2ccccn2)C1.O=C(O)C(F)(F)F
30.3 µM, […]
  Percent Effect: 8.939%

## Cc1ccc(N2CC[C@H](OCC3CC3)[C@@H]2Cc2cnn(C)c2)nn1
30 µM, 30.03 µM
  Percent Effect: 51.55%

## COc1cccc(CN2CCCCC2c2n[nH]cc2-c2cc(C)no2)c1.Cl (stereo unspecified)
30.3 µM, […]
  Percent Effect: 52.03%

## Fc1cccc(N2CCCC3(CN(Cc4cccnc4)CCO3)C2)c1.O=C(O)C(F)(F)F.O=C(O)C(F)(F)F.O=C(O)C(F)(F)F (stereo unspecified)
30.3 µM, […]
  Percent Effect: 86.99%

## Cc1ccc(C(=O)N2Cc3c(CN4CCCCC4)nn(C)c3C2)o1.O=C(O)C(F)(F)F
30 µM, 30.03 µM
  Percent Effect: 0.5997%

## CCN(CC)Cc1cc(=O)n2c(n1)CN(C(=O)c1ccc[nH]1)CCC2
30.3 µM, […]
  Percent Effect: 11.69%

## CN(C)C(=O)CN1CCc2ncnc(NC3CCC3)c2CC1.O=C(O)C(F)(F)F
30.3 µM, […]
  Percent Effect: -31.13%

## CCc1cc(CNC(=O)c2cc(NC(=O)C(C)C)ccc2Cl)[nH]n1
30.3 µM, […]
  Percent Effect: 61.59%

## Cc1ccccc1N1CCN(c2nc(N(C)C)nc3c2CCNC3)CC1
30 µM, 30.03 µM
  Percent Effect: -31.91%

## CC(=O)Nc1nc(C(=O)NCCOc2ccccc2F)cs1
30.3 µM, […]
  Percent Effect: -41.52%

## c1cc(-c2n[nH]c(CNc3nnc(C4CC4)o3)n2)ccn1
30.3 µM, […]
  Percent Effect: 0.7676%

## CC1c2ncc(Cn3cccn3)n2CCN1Cc1ccc(F)cc1.O=C(O)C(F)(F)F (stereo unspecified)
30.3 µM, […]
  Percent Effect: 6.386%

## O=C(Nc1ccc(-c2cnc(NCCO)nc2)cc1)[C@@H]1CCCCN1
30.3 µM, […]
  Percent Effect: 53.19%

## C[C@@H]1CN(C2CCN(Cc3nn(C)c4cccc(Cl)c34)CC2)C[C@H](C)O1
30.3 µM, […]
  Percent Effect: 10.53%

## COc1cc(NC(=O)c2ccc(CN3CC[C@H](O)C3)cc2)cc(OC)c1
30.3 µM, […]
  Percent Effect: 58.59%

## COc1cccc(S(=O)(=O)Cc2noc(CC(C)C)n2)c1
30.3 µM, […]
  Percent Effect: 1.682%

## COCC(=O)N1CCCCC1c1nc(N(C)C)ncc1-c1cc(C)no1 (stereo unspecified)
30.3 µM, […]
  Percent Effect: -6.324%

## O=C(Cc1ccccc1F)N1CCCCC1c1ccn2ccnc2n1 (stereo unspecified)
30.3 µM, […]
  Percent Effect: -17.08%

## O=C(O)C(F)(F)F.O=C([C@@H]1CC[C@@H]2[C@@H](CCN2c2ccncn2)O1)N1CCCCO1
30.3 µM, […]
  Percent Effect: -55.7%

## CN(C)C(=O)COC[C@H]1CC[C@@H]2[C@@H](CCN2Cc2ccco2)O1.O=C(O)C(F)(F)F
30 µM, 30.03 µM
  Percent Effect: -23.12%

## O=C(O)C(F)(F)F.O=C(O)C(F)(F)F.c1csc(CN2Cc3nc(CN4CCCC4)oc3C2)c1
30.3 µM, […]
  Percent Effect: -24.4%

## Cc1nc(C)c(S(=O)(=O)NC(=O)c2ccoc2)s1
30 µM, 30.03 µM
  Percent Effect: -10.98%

## CN1CCCC[C@@H]2[C@H]1[C@@H](c1ccccc1)CCN2C(=O)c1ccccc1
30.3 µM, […]
  Percent Effect: 97.59%

## O=C(Nc1ccccc1)N1C(CN2CCOCC2)[C@]2(O)CC[C@H]1CC2 (stereo partly specified)
30.3 µM, […]
  Percent Effect: 6.609%

## Cc1nc(-c2cc(C(=O)NCCN3CCOCC3)c3ccccn23)cs1.O=C(O)C(F)(F)F
30 µM, 30.03 µM
  Percent Effect: -1.462%

## COCCN1CCC(CNC(=O)Nc2ccc(F)c(Cl)c2)C1 (stereo unspecified)
30.3 µM, […]
  Percent Effect: 73.54%

## CN1CCO[C@@H]2CN(C(=O)NCc3ccccc3)CC[C@@H]2C1.O=C(O)C(F)(F)F
30.3 µM, […]
  Percent Effect: -54.53%

## Cn1ncc2c(N3CCN4CCCCC4C3)nc(C3CCCC3)nc21 (stereo unspecified)
30 µM, 30.03 µM
  Percent Effect: -37.34%

## O=C(NCC1CCCN(Cc2cccc3nonc23)C1)c1ccc[nH]1 (stereo unspecified)
30 µM, 30.03 µM
  Percent Effect: -46.2%

## O=C(Cc1ccc(F)c(F)c1)NC1COc2ccccc2C1=O (stereo unspecified)
30.3 µM, […]
  Percent Effect: 53.93%

## CCOC(=O)[C@@H]1[C@@H](OC)C(=O)N(C)C12CCN(C(=O)C(CC)CC)CC2
30.3 µM, […]
  Percent Effect: 47.28%

## CCN1CCC2(CC1)CC(NCc1ccncc1)c1ccccc1O2.O=C(O)C(F)(F)F.O=C(O)C(F)(F)F.O=C(O)C(F)(F)F (stereo unspecified)
30 µM, 30.03 µM
  Percent Effect: 1.43%

## O=C(CN1CCC(c2ccnn2CCO)CC1)NCc1ccco1
10 µM
  Percent Effect: -47.08%

## O=C(O)C(F)(F)F.O=C(c1ccno1)N1CC[C@@H]2O[C@H](COCCN3CCCC3)CC[C@@H]21
30 µM, 30.03 µM
  Percent Effect: 39.45%

## CCCN(Cc1ccccn1)Cc1ccccc1OC
30.3 µM, […]
  Percent Effect: -7.297%

## CCCN(Cc1nc2ccccc2[nH]1)Cc1ccccc1OC
30.3 µM, […]
  Percent Effect: 15.38%

## CCCN(Cc1cnc2ccccc2n1)Cc1ccccc1OC
30.3 µM, […]
  Percent Effect: 99.59%

## Cc1cccc(CN2CCn3cc(Cn4cccn4)nc3C2)n1.O=C(O)C(F)(F)F.O=C(O)C(F)(F)F.O=C(O)C(F)(F)F
30 µM, 30.03 µM
  Percent Effect: -12.32%

## O=C(O)C(F)(F)F.O=C(c1cnccn1)N1CCOC2(CCCN(c3ncccc3F)C2)C1 (stereo unspecified)
30.3 µM, […]
  Percent Effect: -33.25%

## O=C(O)C(F)(F)F.O=C(c1ccnnc1)N1CC[C@]2(C[C@H](Oc3ncccc3F)CO2)C1
30 µM, 30.03 µM
  Percent Effect: -5.807%

## Cn1ccc(CNC(=O)Nc2ccc(S(=O)(=O)C(F)F)cc2)c1
30 µM, 30.03 µM
  Percent Effect: -7.299%

## COc1ccc(CNC(=O)Nc2ccc(S(=O)(=O)C(F)F)cc2)cc1
30 µM, 30.03 µM
  Percent Effect: -8.777%

## CN(C)c1ccc(CNC(=O)Nc2ccc(S(=O)(=O)C(F)F)cc2)cc1
30 µM, 30.03 µM
  Percent Effect: 71.22%

## COCCNC(=O)CN1CCN(c2nc(C)cs2)CC1
10 µM
  Percent Effect: -57.99%

## CC(C)C(=O)Nc1ccc(Oc2ccc3c(c2)OCO3)nc1
30 µM, 30.03 µM
  Percent Effect: -14.33%

## CCC(=O)NCCCn1c(-c2cccnc2C)cc2cccnc21.Cl
30.3 µM, […]
  Percent Effect: -13.2%

## COCCN(Cc1cccs1)C(=O)c1ccc(=O)n(C)c1
30.3 µM, […]
  Percent Effect: -3.424%

## CCN(Cc1cccs1)C(=O)c1ccc(=O)n(C)c1
30.3 µM, […]
  Percent Effect: -2.313%

## CN(Cc1cccs1)C(=O)c1ccc(=O)n(C)c1
30.3 µM, […]
  Percent Effect: 98.98%

## CC(=O)c1c(C)nn(CC(=O)Nc2ccc(Br)cc2)c1C
30.3 µM, […]
  Percent Effect: 101.3%

## CC(=O)c1c(C)nn(CC(=O)Nc2ccc(F)cc2)c1C
30.3 µM, […]
  Percent Effect: -35.96%

## Cc1cc(=O)n(CC(=O)Nc2ccc(Cl)cc2)nc1C
30 µM, 30.03 µM
  Percent Effect: -26.52%

## COc1ccc(NC(=O)Cn2nc(C)c(C)cc2=O)cc1OC
30.3 µM, […]
  Percent Effect: -10.01%

## COc1ccc(NC(=O)Cn2nc(C)c(C)cc2=O)cc1
30 µM, 30.03 µM
  Percent Effect: -33.88%

## COc1ccc(NC(=O)Cn2nc(C)c(C(C)=O)c2C)cc1
30.3 µM, […]
  Percent Effect: 101.9%

## Cc1ccc(Nc2nccc(C3CCN(CC(N)=O)C3)n2)nc1 (stereo unspecified)
30.3 µM, […]
  Percent Effect: -50.23%

## O=C(O)C(F)(F)F.O=C(c1ccccc1)N1CCC[C@]2(C[C@@H](OCc3ccccn3)CO2)C1
30.3 µM, […]
  Percent Effect: -136.6%
